Experimental data published in PubChem BioAssay AID1035475 (Broad Institute, 2014).
Potency and affinity values are given separately. Results filed as inconclusive are left out. Entries that show only a call come without a potency. Active and inactive are the calls of the source.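 Rule for the calls: active = fluorescent signal drops by 40% or more, counted as a hit; inconclusive = no clear call, values can overlap the other calls; inactive = the rest, including any activity in the opposite direction.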

Experiment: inhibitors of fibronectin matrix deposition, dose response, AH1F cells, Alexa488-FN fluorescence, cherry-picks (AID 1035475);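 note: AH1F fibroblasts incorporating labeled fibronectin into their extracellular matrix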
Details: AH1F fibroblasts, overnight; series mostly up to 35 µM

## C=C1C(=O)O[C@@H]2C[C@@H](C)[C@@H]3C=CC(=O)[C@@]3(C)[C@@H](O)[C@H]12
  outcome: inactive
